Among the data in ChEMBL document CHEMBL3433997, “St. Jude Leishmania screening dataset” (2016) are inhibition values, retold here.

What all share (type): functional
Test [1] has as its target Solute carrier family 2, facilitated glucose transporter member 1 (Homo sapiens) (UniProt P11166). In words: ST_JUDE_LEISH: Cytotoxicity at 2uM final concentration against transgenic Leishmania Mexicana promastigotes LmGLUT1 that are glucose transport deficient and complemented with the human glucose transporter GLUT1. Activity is measured by DNA content using SYBR green in vitro.

Test [2] addresses Hexose transporter 1 (Plasmodium falciparum) (UniProt O97467). Description: ST_JUDE_LEISH: Cytotoxicity at 2uM final concentration against transgenic Leishmania Mexicana promastigotes LmPfHT that are glucose transport deficient and complemented with the Plasmodium falciparum hexose transporter. Activity is measured by DNA content using SYBR green in vitro.
Test [3] addresses Glucose transporter (Leishmania mexicana) (UniProt O61059). Description: ST_JUDE_LEISH: Cytotoxicity at 2uM final concentration against transgenic Leishmania Mexicana promastigotes LmGT2 that are glucose transport deficient and complemented with the L. Mexicana glucose transporter 2. Activity is measured by DNA content using SYBR green in vitro.

Chain of Solute carrier family 2, facilitated glucose transporter member 1 (Homo sapiens) (P11166 whole entry): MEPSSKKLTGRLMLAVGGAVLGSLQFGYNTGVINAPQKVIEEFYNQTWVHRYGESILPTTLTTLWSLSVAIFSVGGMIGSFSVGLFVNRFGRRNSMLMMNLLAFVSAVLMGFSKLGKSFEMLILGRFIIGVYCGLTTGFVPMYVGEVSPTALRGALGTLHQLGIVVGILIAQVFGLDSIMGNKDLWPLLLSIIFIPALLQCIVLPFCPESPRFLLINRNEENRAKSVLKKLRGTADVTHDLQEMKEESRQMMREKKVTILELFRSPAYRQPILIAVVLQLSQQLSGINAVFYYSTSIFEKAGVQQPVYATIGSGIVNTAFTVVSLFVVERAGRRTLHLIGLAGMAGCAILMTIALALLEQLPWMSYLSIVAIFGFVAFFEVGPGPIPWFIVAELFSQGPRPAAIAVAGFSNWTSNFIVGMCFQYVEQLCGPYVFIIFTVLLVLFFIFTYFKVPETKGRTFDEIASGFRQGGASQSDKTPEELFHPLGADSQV

As to `COc1cccc(C(O)CNc2ccnc(Nc3ccc(Cl)cc3)n2)c1` (stereo unspecified), the inhibition (in general, the relative decrease from the control value, in per cent) in test [1] was 6%; in test [2] it was 5.73%; in test [3], 1.85%.
Consider `COc1cc(C(=O)N2CCN(C(C)C)CC2)ccc1CN(C)CCCCN1CCN(c2cccc(Cl)c2Cl)CC1`, for which the figures for the inhibition in test [1], in test [2] and in test [3] were 1.77%, 1.73% and 0.12%, respectively.
As to `CCNc1cc(C(=O)N[C@@H](Cc2ccccc2)[C@H](O)CNCc2cccc(-n3ccnc3)c2)cc(N2CCCC2=O)c1`, the inhibition in test [1] was -1.37%; in test [2], -0.52%; in test [3], 1.12%.
As for `CNC(=O)C1Cc2c([nH]c3ccc(Cl)cc23)C2(CCN(CCc3ccccc3)CC2)N1` (stereo unspecified), the inhibition in test [1] was 3.32%; in test [2] it was 0.71%; in test [3], -2.87%.
Taken in the same sequence, the figures for `CCCNCc1ccc(-c2ccc(CN(Cc3cnc(C)cn3)C(=O)c3nn(-c4ccccc4)nc3C)cc2)nc1` were 2.69%, 0.9% and -6.47%.
In the same order, the values of `COc1ccc2nccc([C@@H](O)CN3CCC(NCc4cn5cc(F)ccc5n4)CC3)c2c1` are 2.06%, 2.19% and -0.13%.
Taken in the same sequence, the figures for `c1cc(CN2CCN(c3ccncc3)CC2)cc(-c2ccc(-c3nc4ccccc4[nH]3)cc2)c1` were 8.29%, 5.17% and 2.65%.
For `COc1ccc(NC(=O)[C@H](Cc2ccccc2)Nc2cc(C)nc(NCc3ccccc3C)n2)cc1`, the inhibition came to 4.42% in test [1], 5.01% in test [2] and 2.59% in test [3].
Taken in the same sequence, the figures for `CC(C)(C)c1ccc(NC(=O)c2ccc(CN3CCCN(Cc4cccc(F)c4)CC3)cc2)cc1` were 13.7%, 13.3% and 11.8%.
For `CCc1nnc2sc(-c3cccc(NC(=O)c4ccc(OC)c(Cl)c4)c3)nn12`, the inhibition was determined as 1.05% in test [1], 2.45% in test [2] and 3.88% in test [3].
`O=C(Nc1cccc(C(F)(F)F)c1)c1ccc(S(=O)(=O)NCC2CCCN2CC2CCCCC2)cc1` (stereo unspecified): the inhibition in test [1] was 1.8%; in test [2], 3.93%; in test [3] it was -0.18%.
In the same order, the values of `N#Cc1cccc(-c2cccc(C(=O)NC3CCC(CCN4CCc5ccc(C#N)cc5CC4)CC3)c2)c1` (stereo unspecified) are 10.8%, 8.62% and 11.2%.
In the same order, the values of `c1ccc(OCCCCN2CCCCC2)cc1` are 0.95%, 0.56% and -4.15%.
Taken in the same sequence, the figures for `Cc1cc2[nH]c(-c3ccc(C(=O)NCCCN4CCN(c5cccc(Cl)c5)CC4)s3)nc2cc1Cl` were 3.07%, 3.29% and 2.02%.
Consider `Cc1c(-c2ccc3c(c2)C(NCCCN2CCCCC2)CC3)cnc(N)c1C` (stereo unspecified), for which the inhibition is 0.7% in test [1], 0.89% in test [2] and 2.57% in test [3].
Regarding `c1ccc2cc3c(Nc4ccc(N5CCCCCC5)cc4)ccnc3cc2c1`, the figures for the inhibition in test [1], in test [2] and in test [3] were 0.03%, 0.23% and 0.24%, respectively.
Regarding `CN(C)C(CNc1ncnc2cc(Cl)ccc12)Cc1ccccc1` (stereo unspecified), the figures for the inhibition in test [1], in test [2] and in test [3] were 4.67%, 3.87% and 3.65%, respectively.
In the same order, the values of `COc1cc(C(=O)NCCCN2CCN(c3cccc(Cl)c3)CC2)ccc1-c1nc2cc(Cl)c(F)cc2[nH]1` are 1.22%, 0.6% and 0.03%.
As to `O=C(Nc1ccc(Oc2ccccc2)cc1)N(Cc1ccc(-c2cccc(CN3CCNCC3)c2)cc1)C1CCN(Cc2ccccc2)CC1`, the inhibition was found to be 3.46% in test [1], 3.12% in test [2] and 3.01% in test [3].
In the same order, the values of `O=C(c1cccc(-c2cccc(-c3nc4cc(F)ccc4[nH]3)c2)c1)N1CCCCC1CN1CCC(O)C1` (stereo unspecified) are 0.52%, -0.32% and 0.51%.
As to `Cc1cc(N[C@@H](Cc2ccccc2)C(=O)NCCOc2ccccc2)nc(NCCc2ccc(F)cc2)n1`, the inhibition in test [1] stood at 15.1%; in test [2] it was 11.7%; in test [3], 10.1%.
In the same order, the values of `C=CCNC(=O)CCCNC(=N)N` are 1.5%, 1.22% and -0.35%.
Taken in the same sequence, the figures for `O=c1cc(NCCCNCc2cc(Cl)cc(Cl)c2OCc2ccc(Cl)cc2)[nH]c2ccccc12` were 1.67%, 0.9% and 3.19%.
In the case of `Cc1cc(NCCC(=O)NCCOc2ccccc2)nc(NCCOc2ccccc2)n1`, the inhibition was 3.09% in test [1], -0.07% in test [2] and 0.08% in test [3].
Regarding `CCCC(=O)NC(c1ccc(C(C)C)cc1)c1ccc2cccnc2c1O` (stereo unspecified), the figures for the inhibition in test [1], in test [2] and in test [3] were 2.04%, 3.11% and 0.65%, respectively.
In the same order, the values of `COc1c(C2CCN(CCN3CCC(CNC(=O)c4ccc(-c5ccc(C#N)cc5)cc4)CC3)CC2)ccc2c1CCCC2` are 3.97%, 8.83% and 8.54%.
`O=C(/C=C/c1cc([N+](=O)[O-])ccc1Cl)N1CCC(CCN2CCC(c3c[nH]c4ccccc34)CC2)CC1`: the inhibition in test [1] worked out at 2.1%; in test [2] it was 3.61%; in test [3], 0.76%.
In the same order, the values of `Cc1cccc2nc(-c3cccc(-c4cccc(CNCC5CCCO5)c4)c3)[nH]c12` (stereo unspecified) are 1.16%, 0.17% and 1.17%.
Taken in the same sequence, the figures for `O=c1ccc2ccc(F)c3c2n1CC3CN1CCC(NCc2cccc(-c3ccccc3F)c2)CC1` (stereo unspecified) were 19.1%, 22.3% and 11.4%.
In the case of `COc1ccc2nccc([C@@H](O)CN3CCC(NC(=O)/C=C/c4c[nH]c5c(C)cccc45)CC3)c2c1`, the values for the inhibition in test [1], in test [2] and in test [3] were 1.59%, 1.23% and -5.23%, respectively.
Taken in the same sequence, the figures for `COc1ccc(CNCc2cccc(-c3ccc(-c4nc5cccc(C)c5[nH]4)cc3)c2)cc1` were 14%, 9.73% and 7.5%.
In the same order, the values of `CN(C)Cc1cccc(-c2ccc3ccnc(N)c3c2)c1` are 1.78%, 3.34% and 1.17%.
